# Compound activity: PubChem, National Center for Advancing Translational Sciences (NCATS)
# Pf Dd2 growth = inhibitors of Plasmodium falciparum Dd2 growth; actives 4.3% (n = 120,000); P. falciparum Dd2 growth, SYBR Green, 72 h; AID 1347417; Potency, µM (titrated, usually from 28.9 µM), actives largely listed as inhibitors; active = well fitted inhibition curve with a large enough effect; also: nearly all actives have a fitted effect of over 65% in size
#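 Readout: SYBR Green fluorescence, 485 nm excitation, 535 nm emission, after ~16 h lysis at 37C. Before that, Dd2-infected red cells (2.5% hematocrit) grew 72 h with compound, 29 uM top final concentration.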
# Numbers stand for hits; . = inactive; [ ] = remark or other dose. Shown is part of a subset that was picked to be rich in hits.
SMILES,Pf Dd2 growth
O=C1CC(c2ccccc2)N(C(=O)CNS(=O)(=O)c2ccccc2)CCCCCN1 (stereo not given),.
CC(=O)N1CCN(c2nc3c(s2)CC(C(=O)NCc2ccccc2C)CC3)CC1 (stereo not given),.
CCc1noc([C@@H]2CC(F)(F)CN2C(=O)c2ccco2)n1,.
COCc1nc2nc(-c3ccccc3)c(-c3cccnc3)cc2n1C,.
CCC(Sc1nc2ccccc2c(=O)n1CCc1ccc(OC)c(OC)c1)C(=O)N(CC)CC (stereo not given),.
O=C1COc2ccc(-c3ccsc3)nc2CN1Cc1ccccc1,.
COc1ccccc1-c1nc2c(c(SCC(=O)Nc3c(C)cc(C)cc3C)n1)Cc1c(CO)cnc(C)c1O2,.
c1cnc2nc(C3CCNC3)[nH]c2c1 (stereo not given),.
COc1ccc(C(=O)N2CCCCCNC(=O)[C@@H]3CCC[C@@H]32)cc1F,.
O=C(c1ccccn1)N1CCCC(CN2CCCC2)CC1 (stereo not given),.
CCOC(=O)c1sc2ccccc2c1S(=O)(=O)Nc1cc(OC)ccc1OC,.
CCOc1ccc2c(c1)c(=O)c(S(=O)(=O)c1ccc(Cl)cc1)cn2Cc1ccccc1C,13µM
Cc1ccc(-c2nnc(C3CN(C(=O)c4cccc(Cl)c4)CC34CCOCC4)o2)cc1 (stereo not given),.
O=C(Nc1ccccc1F)N1CC2CCC(C1)N2Cc1cccc(Cl)c1,.
COc1cc(Cl)c(C)cc1NC(=O)CN1C(=O)C(c2ccccc2)=NC12CCCC2,11.2µM
COc1ccc(CNC[C@H]2O[C@H](Cc3cc(COc4ccccc4)on3)CC[C@@H]2O)cc1,3.98µM
Cn1ccnc1CN1CCN(CC2(O)CCNC2)CC1 (stereo not given),.
COc1ccc(OCC(O)CN2CCC(O)CC2)c(CN(C)Cc2csc(C)n2)c1 (stereo not given),.
CC(=O)c1ccc(NC(=O)O[C@@H]2CO[C@H]3[C@@H]2OC[C@@H]3NC(=O)NCc2ccccc2)cc1,.
Cc1ccc(OC2(C(=O)NC(C)c3cn4ncsc4n3)CCNCC2)cc1 (stereo not given),.
CN1CCN(C(=O)c2cnn(-c3cccc(F)c3)c2C2CCN(C(=O)OC(C)(C)C)CC2)CC1,.
O=C(C1CCN(S(=O)(=O)N2CCOCC2)CC1)N1CCCC(c2nc(C3CCOCC3)no2)C1 (stereo not given),.
CCC(=O)NC[C@H]1O[C@H](Cc2cc(COc3ccccc3)on2)CC[C@@H]1O,.
CCOC(=O)N1CCc2c(sc3c2c(=O)n(-c2ccc(CC)cc2)c(=O)n3Cc2cccc(Cl)c2)C1,.
O[C@H]1CC[C@@H](Cc2cc(COc3ccccc3)on2)O[C@@H]1CNCc1cccc(Cl)c1,1.3µM
SMILES,Pf Dd2 growth
CCOCCn1c(=O)n(Cc2noc(C(C)(C)C)n2)c2cc(C(=O)O)cnc21,.
COc1ccc(CNC(=O)C2CCN(Cc3nc(-c4ccc(OC)c(OC)c4)oc3C)CC2)cc1,.
CCNC(=O)c1cc(NC(=O)CC)cc2nc(C)ccc12,.
O=c1c2oc3ccccc3c2n(Cc2cccc(C(F)(F)F)c2)c(=O)n1Cc1ccc2c(c1)OCO2,7.9µM
Cc1cccc(-n2ncc3c(N4CCN(c5ccccc5)CC4)ncnc32)c1,.
COc1ccc(CCc2nc3nccc(-c4ccncc4)n3n2)cc1OC,.
COCC1CN(C)CC12CCN(Cc1cc(Br)ccc1F)CC2 (stereo not given),3.55µM
CCOC(=O)C1CCN(C(=O)c2ccc3c(c2)sc2nc(-c4ccc(OCC)cc4)cn23)CC1,8.91µM
CC1(COc2ccccc2)COc2ccc(C(=O)NCCc3ccccn3)cc2N1 (stereo not given),.
O=C1N(C2CCN(S(=O)(=O)c3cnc[nH]3)CC2)C(c2ccccc2)C12CCCC2 (stereo not given),.
O=C(NC1CCN(c2cc(-c3ccc(F)cc3)[nH]n2)C1)c1ccc(F)c(F)c1 (stereo not given),.
Cc1ccc(-c2nnc(Nc3ccccc3)c3ccccc23)cc1S(=O)(=O)N1CCN(C)CC1,.
CCCCN1C(=O)C(O)(c2c(C)[nH]c3ccccc23)c2ccccc21 (stereo not given),.
CCOC(=O)c1cnc2c(ccc3ccccc32)c1Nc1ccc(OC)cc1OC,.
Cc1ccc(C)c(Cn2c(=O)n(Cc3ccc4c(c3)OCO4)c(=O)c3oc4ccccc4c32)c1,.
CNC(=O)c1nnn2cc(C)[nH]c(=O)c12,.
O=C1NCCCCCCN(Cc2ccncc2)[C@@H]2CN(C(=O)c3ccco3)CC[C@@H]12,.
Cc1nc(C)c(C(=O)N2CCC(c3noc(-c4cnccn4)n3)C2)s1 (stereo not given),.[5.79 µM]
COCc1nc(NCCc2nc(-c3ccccn3)no2)c2cnn(C)c2n1,.
COc1ccccc1-c1cc2nc(C)c(CCC(=O)NCCc3ccc(SC)cc3)c(C)n2n1,13µM
O=C(NC1CCCC1)c1ccc2c(c1)N(Cc1ccccc1F)C(=O)c1ccccc1S2,.
CCn1cc(S(=O)(=O)c2ccccc2)c(=O)c2cc(C)ccc21,.
CSCC(=O)N1CC[C@H](NC(=O)NC(C)C)[C@H]1C(=O)N[C@H](Cc1ccccc1)C(N)=O,.
CCOC(=O)C1=C(C)N=C2SC=C(CC(=O)NC3CC3)N2C1c1cccc(OC)c1OC (stereo not given),.
Cc1ccncc1C(=O)N1CCOc2c(O)cc(-c3ccccc3C)cc2C1,.
SMILES,Pf Dd2 growth
CC(=O)N1CCC(N2CC[C@H](CO)[C@H](NC(=O)C3CC3)C2)CC1,.
O=C(Nc1ccc(Oc2ccccc2)cc1)O[C@@H]1CO[C@H]2[C@@H]1OC[C@@H]2NS(=O)(=O)c1ccc(Cl)cc1,.
COc1ccccc1CNC[C@H]1O[C@H](Cc2cc(CN3CCOCC3)on2)CC[C@@H]1O,.
COc1ccc(-c2nnc3ccc(N(C)Cc4ccccc4)nn23)nc1,7.94µM
COc1ccc(Cc2nc3ccc(C(=O)NCCN4CCOCC4)cc3o2)cc1,.
COc1ccc2[nH]c3c(c2c1)CCN(C)C31CCN(C(=O)C2CCC2)CC1,.
Cc1cccc(CN2C[C@@H]3[C@H](C2)N(CC(C)C)C(=O)C(C)(C)[S+]3(=O)[O-])c1,.
Cc1ccc(-n2ncc(C(=O)N3CCN(Cc4ccccc4)CC3)c2C2CCN(C(=O)OC(C)(C)C)CC2)c(C)c1,8.91µM
NC(c1ccccc1)c1nnc2n1CCN(C(=O)N1CCCCC1)C2 (stereo not given),.
COc1ccc(-c2[nH]nc3ncc(-c4ccccc4F)nc23)c(C)c1,.
CC(C)c1ccc(NC(=O)Cn2c(=O)n(CC3CCC(C(=O)NCCc4ccccc4)CC3)c(=O)c3ccccc32)cc1 (stereo not given),3.2µM
Fc1ccc(CN2CCC3(CC(c4cccc(C(F)(F)F)c4)=NO3)C2)cc1 (stereo not given),10µM
COc1ccc(CC(=O)Nc2c(C(=O)N3CCN(c4ccccc4F)CC3)oc3ccccc23)cc1OC,11µM
CCC1Oc2ccc(NC(=O)C3CCCC3)cc2CN(Cc2ccccc2Cl)C1=O (stereo not given),.
CC1=C[C@@H](CNC2CCOCC2)[C@H](C(C)C)C[C@H]1Cc1nc2ccccc2n1C,5.01µM
